Records with an inconclusive call do not appear. Some compounds were tested as several samples or in several runs, with calls that do not always agree. The source made the active and inactive calls. How the source made its calls: active means hit-call score of the fitted dose curve at least 0.9, where 1 is the maximum; inconclusive means response in the unintended direction; inactive means score below 0.9.

As a reminder, the AC50 is the concentration giving half of the maximal activity seen.

Read-out in this experiment: HMG-CoA synthase (HMGCS2), HMGCS2 (gene 3158)
Kind of experiment: CLD_HMGCS2_48hr: CellzDirect (CLD) Gene Expression Assay for HMG-CoA synthase (HMGCS2) at 48 hours (AID 2283711). The method, then: CLD_48hr is a cell-based, multiplexed-readout assay that uses hepatocyte, a human liver primary cell, with measurements taken at 48 hours after chemical dosing in a 96-well plate.CLD_HMGCS2_48hr is one of 16 assay component(s) measured or calculated from the CLD_48hr assay. It is designed to make measurements of mRNA induction, a form of inducible reporter, as detected with chemiluminescence signals by Quantitative Nuclease Protection Assay (qNPA) technology.Data from the assay component CLD_HMGCS2_48hr was analyzed at the endpoint, CLD_HMGCS2_48hr, in the positive analysis fitting direction relative to DMSO as the negative control and baseline of activity. Using a type of inducible reporter, gain-of-signal activity can be used to understand changes in the reporter gene as they relate to the gene HMGCS2. Furthermore, this assay endpoint can be referred to as a primary readout. To generalize the intended target to other relatable targets, this assay endpoint is annotated to the lyase intended target family, where subfamily is HMG-CoA synthase.
Human hepatocyte cultures were treated daily for two consecutive days with fresh dosing solutions containing appropriate concentrations of the 320 ToxCast chemicals (chemical identities were blinded to CellzDirect and other ToxCast collaborators), vehicle control (0.2% DMSO), and positive control inducers as summarized in Table 1. Due to the large number of treatment groups and chemicals examined, the ToxCast chemicals were divided into two groups (spanning two independent cultures of hepatocytes from separate donor preparations (Hu778: ToxCast plates 1 and 2; Hu776: ToxCast plates 3 and 4). Each preparation of human hepatocyte cultures was treated with respective vehicle control, medium only control, set of six positive controls/reference chemicals for the five hepatic receptor pathways, and a subset of eight of the ToxCast chemicals (indoxacarb, pyrithiobac-sodium, norflurazon, cyhalofop-butyl, methomyl, thiram, acetochlor, and propiconazole). These replicate data, coupled with internal replicates designed within the blinded ToxCast chemical library, provided additional data to evaluate interindividual differences between hepatocyte preparations and their potential impact on chemical profiles.Cell morphology and integrity were evaluated using phase-contrast microscopy as an indicator of hepatocyte cell health (Tyson & Green, 1987). Cultures for each treatment group (i.e., media, vehicle [0.2% DMSO], positive control inducers [multiple concentrations], and the ToxCast chemicals [multiple concentrations]) were observed and cell morphology was assessed relative to vehicle control cultures at each harvest time point (0, 6, 24, or 48 h). […] Images were evaluated at the conclusion of the study to assess changes in cell integrity and account for the effects of chemical exposure on uncharacteristic changes in concentration-dependent gene expression profiles. The results from these determinations of apparent cytotoxicity were annotated (yes/no) alongside the corresponding qNPA data for reference.At the conclusion of each treatment period, hepatocyte cultures (96-well) were washed with 1 volume of HBSS, lysed by addition of 25 ul ArrayPlate lysis buffer (HTG, Tucson, AZ), and 70 ul/well of Denaturation Oil, denatured by incubation at 95C for 10 min, and frozen at approximately -70C until analysis by nuclease protection assay (qNPA) (Roberts et al., 2007). For qNPA analysis, cell lysates were thawed at 50C for approximately 30 min, qNPA probes were added, and samples were incubated at 95C for 10 min to begin the detection process by denaturing the target RNA, dissociating the duplexes and secondary structure hybridization. At the conclusion of the hybridization period, S1 nuclease reagent was added to each sample to digest all nonprotected nucleotides at 50C for 60-90 min. […]
On to `C=CCC1=C(C)C(OC(=O)C2C(C=C(C)C)C2(C)C)CC1=O` (centres undefined), for which the result was inactive. On the same count and under the same terms, the result for `CCCCOC(=O)c1ccccc1C(=O)OCCCC` reads “inactive”. On the same count and under the same terms, the result for `N#CC(CCc1ccc(Cl)cc1)(Cn1cncn1)c1ccccc1` (centres undefined) reads “inactive”. `COC(=O)c1ccccc1C(=O)OC`: the molecule was classed as inactive.

With `CC(C)(C)c1ccc(CSc2cnn(C(C)(C)C)c(=O)c2Cl)cc1`, the result was inactive.

In the case of `C#CCOS(=O)OC1CCCCC1Oc1ccc(C(C)(C)C)cc1` (centres undefined), the outcome was inactive. `COC(=O)C(C)Oc1ccc(Oc2ccc(Cl)cc2Cl)cc1` (centres undefined): the AC50 was 35.6 µM (active) and the call was inactive. `CC(Oc1ccc(Cl)cc1Cl)C(=O)O` (centres undefined): the molecule was classed as inactive. `CC1COC(Cn2cncn2)(c2ccc(Oc3ccc(Cl)cc3)cc2Cl)O1` (centres undefined): the result was inactive.

Consider `CS/C(C)=N/OC(=O)N(C)SN(C)C(=O)O/N=C(\C)SC`, for which the result was inactive. Same read-out and setting: as for `COC(=O)N(OC)c1ccccc1COc1ccn(-c2ccc(Cl)cc2)n1`, the entry is “inactive”; as for `CCOP(=S)(OCC)SCn1c(=O)oc2cc(Cl)ccc21`, “inactive”. Turning to `O=C(O)c1nc(Cl)ccc1Cl`, the call was inactive. On the same count and under the same terms, the result for `COc1nc(C)nc(NC(=O)NS(=O)(=O)c2ccccc2CCC(F)(F)F)n1` reads “inactive”; that for `O=C(O)COc1nc(Cl)c(Cl)cc1Cl`, “inactive”.

`COP(N)(=O)SC` (centres undefined): the molecule was called inactive. The same measure, in the same setting: as for `Cc1cc(Cl)ccc1OCC(=O)O`, the entry is “inactive”; as for `CCON=C(CC)C1=C(O)CC(c2c(C)cc(C)cc2C)CC1=O` (centres undefined), “inactive”.

Source of the values: PubChem BioAssay (EPA / NIEHS).
